From a collection of fitness landscapes (doi:10.1016/j.celrep.2020.107928)
The full ranking holds about 81,000 sequences; the median of “one-hybrid fitness for binding parS DNA” is about -0.17, and the highest 2% start at about 0.51. This excerpt belongs to a sample that is enriched for the highest values.

B1: Caulobacter ParB omega fusion; a variant is named by its letters at X, in order, B8GW30 (parent)
chain: MESVVVGEPGMSEGRRGLGRGLSALLGEVDAAPAQAPGEQLGGSREAPIEILQRNPDQPRRTFREEDLEDLSNSIREKGVLQPILVRPSPDTAGEYQIVAGERAWRAAQRAGLKTVPIMVRELDDLAVLEIGIIENVQRADLNVLEEALSYKVLMEKFERTQENIAQTIGKSXSHVANXMRLLXLPDEVQSYLVSGELTAXHARAIAAAADPVALAKQIIEGGLSVRETEALARKAPNLSAGKSKGGRPPRVKDTDTQALESDLSSVLGLDVSIDHRGSTGTLTITYATLEQLDDLCNRLTRGI

Variants of: B1
Assay: one-hybrid fitness for binding parS DNA (scaled: cognate 1, non-cognate 0); higher = stronger binding
Details: with parS DNA site
How it was run: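 On M9-minus-histidine containing 0.1 mM IPTG and 5 mM 3-AT, E. coli USO cells with a HIS3 reporter, site 19 bp from the promoter, grew 48 hours at 37°C to select Caulobacter ParB libraries randomised at four specificity codons. Plasmids from before and after were Illumina-sequenced, with three replicate libraries pooled and variants under 10 reads left out. Fitness is the log change in variant-to-wild-type read ratio, rescaled against cognate and non-cognate.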

Row | Variant | one-hybrid fitness for binding parS DNA
1 | TLSH | ≤ 0.2
2 | DKSV | ≤ 0.2
3 | GGQR | ≤ 0.2
4 | GCKT | ≤ 0.2
5 | HKHC | ≤ 0.2
6 | EMRS | ≤ 0.2
7 | QDPW | ≤ 0.2
8 | RVEA | 0.483
9 | RVYA | 0.64
10 | DVMA | ≤ 0.2
11 | NVYA | ≤ 0.2
12 | RVQA | 0.597
13 | NVNA | ≤ 0.2
14 | RVNA | 0.602
15 | EVQA | ≤ 0.2
16 | NVQA | ≤ 0.2
17 | PVNA | ≤ 0.2
18 | RVMA | 0.545
19 | FHNR | ≤ 0.2
20 | KHET | ≤ 0.2
21 | LGQH | ≤ 0.2
22 | KKTT | ≤ 0.2
23 | TGPM | ≤ 0.2
24 | PPMA | ≤ 0.2
25 | WVPV | ≤ 0.2

Row | Variant | one-hybrid fitness for binding parS DNA
26 | GEND | ≤ 0.2
27 | TSEH | ≤ 0.2
28 | NVRA | ≤ 0.2
29 | CVLA | ≤ 0.2
30 | NVLA | ≤ 0.2
31 | RVLA | 0.565
32 | PVGA | ≤ 0.2
33 | DVRA | ≤ 0.2
34 | RVDA | 0.556
35 | NVDA | ≤ 0.2
36 | RVGA | 0.565
37 | RVRA | 0.689
38 | DVGA | ≤ 0.2
39 | EWRT | ≤ 0.2
40 | LSNV | ≤ 0.2
41 | LQAW | ≤ 0.2
42 | ESFC | ≤ 0.2
43 | WPSS | ≤ 0.2
44 | KRVW | ≤ 0.2
45 | IRFN | ≤ 0.2
46 | FLDR | ≤ 0.2
47 | MLTT | ≤ 0.2
48 | YVRR | ≤ 0.2
49 | RCPV | ≤ 0.2
50 | NVCA | ≤ 0.2

Row | Variant | one-hybrid fitness for binding parS DNA
51 | RVCA | 0.608
52 | KMLT | ≤ 0.2
53 | WVPC | ≤ 0.2
54 | CYWL | ≤ 0.2
55 | QPKK | ≤ 0.2
56 | VRCA | ≤ 0.2
57 | RHVR | ≤ 0.2
58 | RHVC | 0.773
59 | RHVQ | ≤ 0.2
60 | RHKQ | ≤ 0.2
61 | RHKC | 0.858
62 | RHKM | 0.358
63 | SHAT | ≤ 0.2
64 | DRYP | ≤ 0.2
65 | IQCS | ≤ 0.2
66 | TYDM | ≤ 0.2
67 | RGVS | 0.516
68 | RGKN | 0.369
69 | RGVP | ≤ 0.2
70 | RGKD | ≤ 0.2
71 | RGKT | 0.712
72 | RGKS | 0.927
73 | RGVN | ≤ 0.2
74 | RGVT | 0.33
75 | RGKY | 0.436

Row | Variant | one-hybrid fitness for binding parS DNA
76 | LSNY | ≤ 0.2
77 | WVRY | ≤ 0.2
78 | MIPI | ≤ 0.2
79 | GELY | ≤ 0.2
80 | GYSK | ≤ 0.2
81 | QACE | ≤ 0.2
82 | NCKN | ≤ 0.2
83 | VNAS | ≤ 0.2
84 | RRKA | 0.532
85 | RRVA | 0.78
86 | NRVA | ≤ 0.2
87 | DRKA | ≤ 0.2
88 | NRKA | ≤ 0.2
89 | YMAC | ≤ 0.2
90 | EHCS | ≤ 0.2
91 | RYSC | 0.929
92 | RYSK | ≤ 0.2
93 | RYLR | ≤ 0.2
94 | RYLK | ≤ 0.2
95 | RYQN | 0.318
96 | RYQC | 0.898
97 | RYHR | ≤ 0.2
98 | RYLC | 0.955
99 | RYHY | 0.423
100 | RYHC | 0.949

Row | Variant | one-hybrid fitness for binding parS DNA
101 | RYSF | ≤ 0.2
102 | RYQP | ≤ 0.2
103 | SLCV | ≤ 0.2
104 | CHLH | ≤ 0.2
105 | CAHG | ≤ 0.2
106 | MLWF | 0.204
107 | KWCS | ≤ 0.2
108 | VPGF | ≤ 0.2
109 | PGPY | ≤ 0.2
110 | ELLG | ≤ 0.2
111 | NRNN | ≤ 0.2
112 | TSHR | ≤ 0.2
113 | SYEV | ≤ 0.2
114 | RYRK | ≤ 0.2
115 | RYCF | ≤ 0.2
116 | RYCR | ≤ 0.2
117 | RYWF | 0.258
118 | RYWC | 0.887
119 | RYYC | 0.975
120 | RYYR | ≤ 0.2
121 | RYRM | 0.328
122 | RYYQ | ≤ 0.2
123 | RYWR | ≤ 0.2
124 | RYCC | 0.903
125 | RYRC | 0.798

Row | Variant | one-hybrid fitness for binding parS DNA
126 | QPAG | ≤ 0.2
127 | WKQT | ≤ 0.2
128 | SDLQ | ≤ 0.2
129 | CPED | ≤ 0.2
130 | GWLY | ≤ 0.2
131 | RYGP | ≤ 0.2
132 | RYGC | 0.914
133 | RYGH | ≤ 0.2
134 | DNPV | ≤ 0.2
135 | SFCG | ≤ 0.2
136 | DFRG | ≤ 0.2
137 | NFRG | ≤ 0.2
138 | NFCG | ≤ 0.2
139 | RFHG | 0.974
140 | RFCG | 0.895
141 | RFRG | 0.992
142 | DFYG | ≤ 0.2
143 | RFYG | 0.899
144 | NFHG | ≤ 0.2
145 | DFHG | ≤ 0.2
146 | NFYG | ≤ 0.2
147 | QYLK | ≤ 0.2
148 | ALTP | ≤ 0.2
149 | ELKN | ≤ 0.2
150 | VNHC | ≤ 0.2

Row | Variant | one-hybrid fitness for binding parS DNA
151 | DHWC | ≤ 0.2
152 | FRFT | ≤ 0.2
153 | TDKR | ≤ 0.2
154 | FTYC | ≤ 0.2
155 | QQPP | ≤ 0.2
156 | WLFI | ≤ 0.2
157 | AEPL | ≤ 0.2
158 | NFGG | ≤ 0.2
159 | DFLG | ≤ 0.2
160 | RFLH | 0.217
161 | RFLG | 0.891
162 | RFGD | ≤ 0.2
163 | RFGG | 0.918
164 | QKFT | ≤ 0.2
165 | TIPM | ≤ 0.2
166 | DRFA | ≤ 0.2
167 | DRAA | ≤ 0.2
168 | NRAA | ≤ 0.2
169 | RRFA | 0.806
170 | NRFA | ≤ 0.2
171 | RRAA | 0.724
172 | RAFI | ≤ 0.2
173 | DPVD | ≤ 0.2
174 | RHVP | ≤ 0.2
175 | RHVG | 0.847

Row | Variant | one-hybrid fitness for binding parS DNA
176 | RHKD | ≤ 0.2
177 | RHVH | ≤ 0.2
178 | RHKG | 0.879
179 | RHKH | 0.248
180 | QEEC | ≤ 0.2
181 | PYTA | ≤ 0.2
182 | QTGF | ≤ 0.2
183 | RWHG | 0.754
184 | RWNN | 0.355
185 | RWRG | 0.881
186 | RWNP | ≤ 0.2
187 | RWHH | ≤ 0.2
188 | RWLF | ≤ 0.2
189 | RWRY | 0.494
190 | RWNG | 0.797
191 | RWRQ | ≤ 0.2
192 | RWHP | ≤ 0.2
193 | RWLG | 0.685
194 | RWLY | 0.266
195 | DKAC | ≤ 0.2
